Laboratory results taken from the supplement of paper PMC6555819.

Columns and labels:
Assay in all cases: PBM binding z-score (relative to random genomic background probes); higher = stronger binding; sequences stand for … in GC…GCGATTGACAGCGTAGAATGAAGG
[1] = system: FXR:RXRa (NR concentration 270 nM, RXRa partner concentration 90 nM)
How it was run: (§1)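 Binding z-scores take random background probes as their reference. They come from custom Agilent 4×180K protein-binding microarrays incubated 1 h with ligand-free nuclear receptor dimers, with antibodies against each partner (one per run) detecting binding. Scanned fluorescence was regression-normalized.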

[2] = system: LXRa:RXRa (NR concentration 270 nM, RXRa partner concentration 90 nM)
How it was run: as §1

[3] = system: LXRa homodimer (NR concentration 270 nM)
How it was run: as §1

[4] = system: LXRb:RXRa (NR concentration 270 nM, RXRa partner concentration 90 nM)
How it was run: as §1

[5] = system: LXRb homodimer (NR concentration 270 nM)
How it was run: as §1

[6] = system: PPARa:RXRa (NR concentration 270 nM, RXRa partner concentration 90 nM)
How it was run: as §1

[7] = system: PPARg:RXRa (NR concentration 180 nM, RXRa partner concentration 90 nM)
How it was run: as §1

[8] = system: PPARg:RXRa 270nM:90nM, anti-RXR (NR concentration 270 nM, RXRa partner concentration 90 nM)
How it was run: as §1

[9] = system: PPARg:RXRa 30nM:10nM, anti-RXR (NR concentration 30 nM, RXRa partner concentration 10 nM)
How it was run: as §1

[10] = system: PPARg:RXRa 90nM:30nM, anti-RXR (NR concentration 90 nM, RXRa partner concentration 30 nM)
How it was run: as §1

| Sequence | PBM binding z-score [1] | PBM binding z-score [2] | PBM binding z-score [3] | PBM binding z-score [4] | PBM binding z-score [5] | PBM binding z-score [6] | PBM binding z-score [7] | PBM binding z-score [8] | PBM binding z-score [9] | PBM binding z-score [10] |
| --- | --- | --- | --- | --- | --- | --- | --- | --- | --- | --- |
| ACTATTAGTAGACTTAGGGCAACCGATACGACGC | -0.142 | -0.0337 | 0.0948 | -0.377 | 0.454 | -0.25 | 1.13 | 0.419 | 0.331 | 0.394 |
| CCGACTGTGGCAAGGTTACCATAACGCACAGCCA | 0.166 | 0.546 | -0.172 | 0.46 | -0.922 | 1.07 | 1.1 | 0.984 | -0.132 | 0.352 |
| GATACAGGGTCAGCAAGAGGCCAGAGTATGGAAA | 4.96 | 3.07 | -0.295 | 2.49 | -0.626 | 4.8 | 3.55 | 3.6 | 1.29 | 2.37 |
| TCTTGTAGATCAATAGAGGTTAAGAATGTGCGCT | 0.658 | 2.14 | 0.456 | 1.44 | 0.239 | 1.91 | 0.259 | 1.56 | 2.73 | 1.97 |
| GCTTACGGGTCAAAGGTTATAGGATGAATAGAAT | 7.58 | 5.53 | 0.854 | 5.77 | 0.455 | 6.89 | 11.4 | 9.24 | 10 | 10.9 |
| ATCGAAAGGTCGTTAGGTGAGTATACAGAAAGGC | 3.98 | 3.54 | 0.592 | 3.08 | 1.11 | 4.25 | 2.59 | 3.29 | 1.33 | 2.27 |
| TCATATAGGTAAATACTAGGTGAAAGTCCGATCT | 1.19 | 1.08 | 0.534 | 0.889 | 0.276 | 2.16 | 2.46 | 3.26 | 4.4 | 3.92 |
| TCATATAGGTAATACGGGTGAAAGTCGGCATCTA | 0.703 | 0.697 | 0.104 | 0.839 | 0.196 | 1.79 | 1.31 | 2.56 | 3.81 | 3.07 |
| TTCCCAAGGTGAAAGGTCGTTGATGCACGCCTTG | 3.69 | 3.79 | 0.848 | 2.97 | -0.253 | 5.44 | 7.9 | 7.35 | 6.2 | 7.54 |
| CCTTGCAGGCCAGGGTCACTCAAGCATTTCGCTT | 2.3 | 1.82 | -0.569 | 1.99 | -1.06 | 3.29 | 1.01 | 2.11 | -0.339 | 1.02 |
| CTCGAAAGGTCGTGCCCAGGTGAGTATACCAAAC | 5.26 | 3.99 | 0.422 | 3.22 | 0.542 | 4.81 | 2.54 | 3.88 | 1.14 | 2.23 |
| TCATATAGGTAATTGCTAGGTGAAAGTCCGATCT | 0.86 | 0.654 | 0.0873 | 0.781 | 0.17 | 1.41 | 0.771 | 2.36 | 3.67 | 3.02 |
| ACTAGCAGGCCAAGGGTCACGCAAGATTAGTCCG | 3.81 | 3.6 | 0.279 | 3.53 | -0.566 | 5.24 | 9.04 | 7.85 | 7.41 | 7.99 |
| CCTAGTTGCTCAAGGTCACACACGCTATAGGTAC | 4.3 | 4.59 | 4.23 | 3.72 | 1.6 | 3.98 | 2.13 | 2.77 | 0.986 | 1.95 |
| CCTCGGAGGACAGAAGGTCAGAGCTGTCCGCTTT | 1.38 | 1.63 | -0.0944 | 1.03 | -0.587 | 1.84 | -0.203 | 0.708 | -0.69 | -0.00592 |
| TCTAGCAGGCCAGAGGATCACTCAAGAGGTACGG | -0.551 | -0.271 | -0.763 | -0.773 | -1.43 | -0.206 | 0.826 | 1.2 | 1.53 | 1.43 |
| TCGAGTAGGATACCAATGGGGCATTCAGCTTTCT | -0.594 | -0.525 | -0.966 | -0.394 | -0.758 | -0.335 | -0.0828 | -0.0523 | 0.785 | 0.306 |
| TCTTGTAGATCAGAGGTTAAGAAAGCCGAAGCCT | 0.507 | 1.04 | -0.0177 | 1.4 | -0.128 | 2.87 | 4.35 | 5.58 | 4.79 | 5.63 |
| CCGACTGGCGCAAAGGTTACCATACTCAGTACGA | 0.725 | 1.29 | -0.0542 | 1.78 | -0.938 | 3.45 | 5.96 | 6.74 | 4.81 | 6.59 |
| GGAACGAGGGCTAGTTGATAGCAGAGTTTGATGG | -0.569 | -0.717 | -0.679 | -0.908 | -0.992 | -0.745 | 0.203 | -0.227 | -0.133 | -0.567 |
| GCTACAGGGTCAAGGCCAGAGTACGCGTATTGAT | 6.86 | 3.95 | -0.363 | 3.53 | -0.375 | 5.71 | 5.03 | 4.94 | 1.93 | 3.59 |
| CCTCTGAGGACAGAAGGTCAGAGCTGTCCGCTTT | 2.01 | 1.73 | 0.0206 | 1.25 | -0.446 | 2.02 | 0.0496 | 1.3 | -0.534 | 0.582 |
| TCATATAGGTAAACATGTGAAAGTCCGTAAGTTA | 0.869 | 0.742 | 0.308 | 0.769 | 0.208 | 1.58 | 1.86 | 2.39 | 3.92 | 3.22 |
